# NS1 function inh: qHTS Assay for Inhibitors of Influenza NS1 Protein Function; 270,000 compounds, 0.4% hits; Potency, µM (series often up to 46.1 µM), without a hit: at the top dose activity, positive = more growth; note: potency is the fitted concentration of half-maximal effect; actives are rising curves; nearly all actives have a fitted effect of over 50% in size
#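 Read-out: OD600 growth recovery of NS1-expressing budding yeast. Cells grown overnight at 30C in -URA glucose medium, washed, resuspended and diluted 1:100 in 2% galactose assay medium, pH 6.0. Same strain lacking NS1 served as positive control.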
# SARS PLP yeast: qHTS of Yeast-based Assay for SARS-CoV PLP; S. cerevisiae expressing SARS-CoV PLpro, growth rescue; Potency, µM (titrated, usually from 32.9 µM), without a hit: top-dose activity, positive = growth rescue, usual class: activators; 330,000 compounds, 0.19% hits; AID 485353, 2010; note: potency is the fitted concentration of half-maximal effect; 0% is about no effect; nearly all actives have a fitted effect of over 55% in size
# Shiga inhibitor: A qHTS for Small Molecule Inhibitors of Shiga Toxin | Vero cells, Shiga toxin protein synthesis inhibition reporter | 290,000 compounds, 9.2% hits | inhibition, % at 38.7 µM; in the data active = inhibition mostly above about 28%, no sharp cut-off; inactive = mostly below about 43%; note: 0% is about no effect
# CHX counter: Cycloheximide Counterscreen for Small Molecule Inhibitors of Shiga Toxin. cell reporter, cycloheximide protein synthesis inhibition counterscreen. max response, %. 300,000 compounds, 12% hits; in the data active = max response mostly above about 13%, no sharp cut-off; inactive = mostly below about 14%; note: read at 38.3 µM for the half of the compounds with a filed dose; 0% is about no effect
# Active calls of the source: *; ? = inconclusive; nt = no result shown; [ ] = dose if it differs, or a comment. In the library only some 12% were active in any assay of this set; here they are far more common. Unless noted, calls come from the whole dose curve.
SMILES,NS1 function inh,SARS PLP yeast,Shiga inhibitor,CHX counter
Cn1c(SCc2ccccc2)nnc1-c1ccncc1,10%,0%,-9,0
COc1ccc(NC(=O)/C(C#N)=C\c2ccc(Br)o2)cc1,-3%,0%,25,22*
Cc1cc(C)nc(CCNC(=O)C2CCC(=O)N(Cc3ccccc3F)C2)n1 (stereo unspecified),10%,-3%,17,10
CCOC(=S)SCC(=O)Nc1nc(C)c(C)s1,-42%,-4%,49*,24*
CCOC(=O)c1c(C)[nH]c(C(=O)COC(=O)CNS(=O)(=O)c2ccc(C)cc2)c1C,nt,5%,nt,nt
CC(C)OC(=O)c1ccc(NC(=S)NC(=O)c2cncc(Br)c2)cc1,3%,4%,-2,1
Cc1cccc(C(=O)Nc2cccc(S(=O)(=O)NCc3ccco3)c2)c1,nt,1%,nt,nt
FC(F)Oc1ccc(NC(=S)NC23CC4CC(CC(C4)C2)C3)cc1,12%,?,59*,25*
COC(c1ccccc1)c1nnc(CCC(=O)NCCCc2ccccc2)o1 (stereo unspecified),-2%,1%,23,17*
Cc1ccc(S(=O)(=O)N(CC(=O)NCC2CCCO2)C2CCCCC2)cc1 (stereo unspecified),4%,1%,-3,-4
CC(=O)NC(=S)Nc1ccc(NC(=O)c2cccs2)cc1,-5%,-16%,32*,28*
Cc1ccc(-n2c(C)cc(C(=O)COC(=O)c3ccc[nH]c3=O)c2C)cc1,-20%,-11%,58*,40*
O=C(CC1CCCC1)Nc1ccc(Br)cc1,-12%,-6%,76*,32*
COC(=O)c1ccc(COC(=O)Cc2n[nH]c(=O)c3ccccc23)cc1,5%,-4%,27,27*
C=CCc1cccc(/C=N/NC(=O)C(C)Nc2cccc(C)c2)c1O (stereo unspecified),-21%,?,2,-6
C[C@H](NC(=O)N1CCC(Cc2ccccc2)CC1)C(=O)O,4%,-1%,-2,-7
COc1ccc(OCc2cc(C(=O)N(C)Cc3nnc(C)o3)no2)c(Cl)c1,-6%,-8%,111*,29*
CC(=O)c1cccc(NC(=O)CSCc2ccccc2)c1,-46%,-8%,71*,39*
O=c1oc2ccccc2n1CSc1nc2ccccc2s1,-2%,?,96*,41*
O=C(CN1C(=O)C2CC=CCC2C1=O)Nc1ccc(S(=O)(=O)Nc2nccs2)cc1 (stereo unspecified),9%,-5%,-7,-1
O=C(Nc1ccc(N2CCCC2)c(Cl)c1)c1ccco1,-48%,-5%,92*,32*
Cc1cccc(N(C)C(=S)Oc2ccc3ccccc3c2)c1,-8%,-16%,49*,28*
CCc1ccc(NC(=O)C2(C)Cc3ccccc3C(=O)O2)cc1 (stereo unspecified),-5%,0%,41*,26*
C/C(=C\c1ccccc1)C(=O)Nc1cc(C)on1,-81%,-9%,98*,40*
CC1CN(C(=O)c2ccc(COc3ccc(C(C)C)cc3)o2)CC(C)O1 (stereo unspecified),6%,0%,195*,54*
SMILES,NS1 function inh,SARS PLP yeast,Shiga inhibitor,CHX counter
Cc1nc2ccccn2c1C(=O)Nc1ccc(Cl)cc1,-5%,-4%,52,24*
COc1cccc(CC(=O)OCC(=O)Nc2c(C)nn(-c3ccccc3)c2C)c1,nt,5%,nt,nt
Cc1nnc(SCC(=O)OC2CC(C)CCC2C(C)C)[nH]c1=O (stereo unspecified),8%,1%,13,17
Cc1cc(OCC(=O)N(C)Cc2ccccc2)ccc1Cl,-5%,0%,24*,28*
COC(=O)c1ccc(COC(=O)c2ccc(C)c(S(=O)(=O)N3CCCCC3)c2)cc1,nt,6%,nt,nt
Cn1cccc1C(=O)NCc1ccc(S(N)(=O)=O)cc1,3%,2%,-2,-2
CCN(CC)c1ccc(-c2sc(Nc3ccccc3)n[n+]2-c2ccc(F)cc2)cc1,1%,5%,26*,18*
CCc1cc(CNC(=O)CC2C(=O)NCCN2Cc2cccc(OC)c2)on1 (stereo unspecified),3%,-1%,3,-2
c1ccc(COc2ccc(OCCCN3CCCCC3)cc2)cc1,-7%,-3%,53*,32*
Cc1ccc(C(=O)C(C)OC(=O)CNS(=O)(=O)c2ccc(C)cc2)cc1 (stereo unspecified),nt,1%,nt,nt
COC(=O)c1cc2c(cc1N)OCCO2,0%,11%,26,25*
COc1c(O)ccc(/C=N/NC(=O)c2ccc3c(c2)OCCO3)c1[N+](=O)[O-],3%,1%,52*,21*
COc1nc2cc(C)ccc2cc1-c1noc(-c2cccnc2)n1,-1%,7%,29,-5
Nc1ccccc1N=Cc1ccc(-c2cccc(Cl)c2)o1,nt,-25%,76*,29*
Cc1nc2cc(NS(=O)(=O)c3ccccc3F)ccc2s1,-4%,-1%,9,4
Cc1cc(C)nc(-n2nc(C)c3c(C(F)(F)F)cc(=O)[nH]c32)n1,0%,1%,-8,-2
COc1ccc(N=c2ssnc2Cl)cc1,-26%,-84%,37*,18*
COc1ccccc1-c1nc(-c2ccc(C)nc2OC)no1,3%,-7%,93*,49*
COc1ccccc1NC=C1C(=O)OC2(CCCCC2)OC1=O,-87%,1%,80,31*
CC1(C)CC(=O)C([N+](=O)[O-])=C(NCCCC(=O)O)C1,-2%,-14%,-11,8
CN1CC=C(/C=C/c2ccc(-c3ccccc3)cc2)CC1,-43%,-6%,84*,43*
C/C(=N\Nc1ccccn1)c1ccc(S(=O)(=O)NCc2ccco2)cc1,-21%,8%,81*,44*
Nc1ccc2nc(-c3cccc(-c4nc5ccc(N)cc5[nH]4)c3)[nH]c2c1,?,3%,-4,10
O=C(N/N=C(\c1ccccc1)c1ccccn1)c1ccccc1Cl,-120%,3%,-4,1
CCOc1cc(C(=O)Nc2ccon2)cc(OCC)c1OCC,-3%,-3%,29,2
SMILES,NS1 function inh,SARS PLP yeast,Shiga inhibitor,CHX counter
CCOC(=O)c1cnc(-n2nc(C)cc2C)nc1N(C)C,-67%,-8%,48*,18*
CC(=O)c1cccc(NC(=S)NC(=O)C(C)C)c1,-4%,1%,12,0
Cc1ccccc1-c1nsc(SCC(=O)Nc2ccc3c(c2)OCO3)n1,3%,12%,35,33*
COc1ccc(-c2nnc3n2N=C(c2c(OC)cccc2OC)CS3)c(OC)c1,nt,nt,4,12
CC1(c2ccccc2Cl)NC(=O)N(CC(=O)N2CCc3ccccc32)C1=O (stereo unspecified),nt,0%,nt,nt
CC(C)(C)CC(=O)Nc1nnc(-c2cccs2)s1,-6%,0%,67*,43*
CCNC(=O)c1ccccc1-c1nc(-c2ccccc2)no1,2%,-1%,38,14
COc1ccc(OCc2ccc(/C=N\NC(=O)c3sccc3C)o2)cc1,15%,-3%,68*,25*
COc1ccccc1OCCCn1c(=O)oc2ccccc21,3%,3%,43*,24*
Cc1cccc(CSc2nnc(-c3cnccn3)n2C)c1,-7%,0%,45*,17*
CS(=O)(=O)c1ccc2nc(NC(=O)CCNC(=O)c3ccc(Cl)cc3)sc2c1,nt,0%,nt,nt
Oc1ccccc1-c1nnc(-c2ccc(C(F)(F)F)cc2)o1,-5%,3%,20,35*
